Measured values as given in PubChem BioAssay (NCATS).
The list shows a part of the results. Records with an inconclusive call do not appear. Values without a mark were called inactive. Calls of active or inactive are those of the source. Calls come from the whole dose curve.

tested on: Hepatitis C virus NS3/4A protease; experiment: Selectivity profile for inhibitors of NSP2Pro chikungunya virus (CHIKV): NS34A-HCV Counterscreen (AID 1964106); conditions: HCV NS3/4A protease biochemical counterscreen; series mostly up to 50.9 µM; activity change, negative = inhibition: at the top concentration; note: nearly all actives have a fitted effect of over 55% in size
Source text: PI: Natalia J. Martinez Ph.D.
National Center for Advancing Translational Sciences (NCATS),
National Institute of Health (NIH), Rockville, Maryland
Chikungunya virus (CHIKV) is a mosquito-borne RNA virus that has emerged as one of the most important global arboviral threats in the last decade. Although the first CHIKV vaccine has recently been FDA approved for use in healthy adults at increased risk, to date, there are no available antiviral drugs for CHIKV infection. CHIKV nsP2 protease plays a crucial role in the processing of the viral polypeptide precursor to release enzymes required for viral replication, thus making it a promising drug target for antiviral discovery. Here, we established a high-throughput pipeline to identify small molecule inhibitors of nsP2 proteolytic activity. The pipeline is composed of a suite of 1,536-well in vitro assays to support quantitative high-throughput (qHTS) screening campaigns. Specifically, we developed a fluorescence resonance energy transfer (FRET)-based assay using a fluorogenic peptide substrate encompassing an endogenous cleavage site and purified recombinant protease domain (nsP2pro). Using this assay, we interrogated ~37,000 small molecules, including those in drug repurposing libraries as well as chemically diverse and medicinal chemistry-friendly compounds. Hits were selected for follow-up validation against full-length nsP2 and an additional peptide. FRET-based 1,536-well assays for papain, hepatitis C virus NS3-4A, and human furin proteases were implemented to characterize compound selectivity. […] Novel compounds were identified to be potential nsP2 inhibitors and molecular docking analyses were performed to explain the binding mode of selected hits. In vitro antiviral activity was evaluated against a subset of compounds using a high-throughput CHIKV infection assay. To our knowledge, the pipeline presented here is unprecedented for CHIKV antiviral discovery research.
PROTOCOL TABLE (as described by Inglese J, Shamu CE and Guy RK. 2007)
SEQUENCE No. (e.g., 1, 2, 3, etc.); […] (e.g., Cells, Incubation, Reagent, etc.); VALUE; DESCRIPTION.
1; Enzyme; 2 uL; 1,536-well solid-bottom, black plate (Greiner Bio One).
2; Compounds; 20 nL; Echo 655 acoustic dispenser (Beckman Coulter).
3; Incubation; 15 min; room temperature in the dark.
4: Reagent; 2 uL; Ac-DE-[Lys(5-TAMRA)]-EE-[Abu-psi(COO)Ala]-S-[Lys(ECLIPSE-7)]-amide.
5; Detection; Fluorescence; time 0, ViewLux microplate reader (PerkinElmer) 525 nm excitation, 598/25 nm emission
6; Incubation; 15 min; room temperature
7; Detection; Fluorescence; time 15; ViewLux microplate reader (PerkinElmer), 525 nm excitation, 598/25 nm emission.
NOTES (numbers refer to sequence numbers above).
1. Two microliter of NS3-4A HCV enzyme solution (5 nM final concentration) in assay buffer (20 mM Tris-HCl pH 8.0, 150 mM NaCl, with 0.01% Tween 20) were dispensed into a 1,536-well solid-bottom black plate (Greiner Bio One) using the Kalypsys Pintool Station.
2. Twenty nanoliter of compounds, positive control Aprotinin (50 uM final concentration), or neutral control DMSO were transferred to the assay plates. Compounds in counter-screen assays were tested at 11 concentrations, 1:3 dilution points from 25 uM to 0.42 nM.
3. The assay plates were incubated in the dark for 15 min.
4. After incubation, 2 uL of 0.625 uM substrate (Ac-DE-[Lys(5-TAMRA)]-EE-[Abu-psi(COO)Ala]-S-[Lys(ECLIPSE-7)]-amide) in assay buffer (for NS3-4A assay) was added using the Kalypsys Pintool Station.
5-7. Plates were immediately read at time 0 then covered with stainless steel gasket lids and incubated for 15 min at room temperature in the dark. Fluorescence intensity in the assay plates were again read after incubation using the ViewLux imager equipped with Tamara fluorescence optics. The change in fluorescence intensity over the 15-min reaction period was normalized against DMSO and inhibitor controls as described below.
[…]
% is set by controls: 0 for no effect and ±100 for the full control effect; potency is the fitted concentration of half-maximal effect.

How did the Potency turn out when `C[C@@H]1C[C@@H](O)[C@@]23CO[C@]2(CO)C[C@@H](O)CC3[C@@]12CC(c1ccoc1)OC2=O` (stereo partly specified) was run?
Its Potency is 11.3 µM (active).

Which “outcome” value does the source give for `C=CC(=O)c1ccc2ccccc2c1` here?
The value was “inactive”.

With `COC([CH2][Hg])CNC(=O)c1ccccc1OCC(=O)O` (stereo unspecified) as the compound, how does the Potency read?
The Potency was 1.63 µM (active).

With `Cc1c(S(=O)(=O)O)oc2c1C(=O)C(=O)c1c-2ccc2c1CCCC2(C)C` as the compound, how does the “outcome” value read?
Its value is “inactive”.

How did the “activity change, negative = inhibition” value turn out when `CCOc1ccc(NC(=O)c2c(NC(=O)Cc3ccccc3)sc3c2CCCCC3)cc1` was run?
Its value is 87%.

How did the “activity change, negative = inhibition” value turn out when `CCOc1ccc(NC(=O)c2c(NC(=O)Cc3ccccc3)sc3c2CCC(C)C3)cc1` (stereo unspecified) was run?
The value was 107%.

With `N#CSc1cc(SC#N)c(N)nc1N` as the compound, how does the “outcome” value read?
The value was “inactive”.

`CCC(C)C(=O)OC1C(C)C2(O)C(C=C(CO)CC3(O)C(=O)C(C)=CC32)C2C(C)(C)C12OC(=O)C(C)C` (stereo unspecified) was tested. Which “outcome” value did it give?
The value was “inactive [at 17.2 µM]”.

For `C[C@@H]1O[C@@H](O[C@@H]2[C@@H](O)[C@H](OCCc3ccc(O)c(O)c3)O[C@H](CO[C@@H]3O[C@H](CO)[C@@H](O)[C@H](O)[C@H]3O)[C@H]2OC(=O)/C=C/c2ccc(O)c(O)c2)[C@H](O)[C@H](O)[C@H]1O`, which “outcome” value is on record?
Its value is “inactive”.

Which “activity change, negative = inhibition” value does the source give for `O=C(O)c1cccc(-n2[nH]c(-c3ccccc3)cc2=O)c1` here?
Its value is 106%.

How did the Potency turn out when `Cn1nnnc1Sc1ncnc2n[nH]c(-c3cccc(S(C)(=O)=O)c3)c12` was run?
The Potency was 316 µM (active).

Which “outcome” value does the source give for `CC1=C(/C=C/C(C)=C/C=C/C(C)=C/C=C/C=C(C)/C=C/C=C(C)/C=C/C2=C(C)CCCC2(C)C)C(C)(C)CCC1` here?
The value was “inactive”.

With `CC(=O)N[C@@H](C(=O)O[C@H]1CCC(C)(C)[C@@H]2CCC3=C(COC3=O)[C@@]12C)C(C)C` as the compound, how does the “outcome” value read?
Its value is “inactive [at 33.5 µM]”.

Which “outcome” value does the source give for `C=Cc1c(C)c2cc3nc(cc4[nH]c(cc5nc(cc1[nH]2)C(C)=C5CCC(=O)O)c(CCC(=O)OC)c4C)[C@@]1(C)C3=CC=C(C(=O)OC)[C@H]1C(=O)OC` here?
Its value is “inactive”.

For `CO[C@]1(NC(=O)CSC(F)F)C(=O)N2C(C(=O)O)=C(CSc3nnnn3CCO)CO[C@H]21`, which “activity change, negative = inhibition” value is on record?
The value was -9.29%.

With `CCOc1ccc(N(Cc2ccccc2)C(=O)c2nc(S(C)(=O)=O)ncc2Cl)cc1` as the compound, how does the “activity change, negative = inhibition” value read?
The value was -14.7%.
